PubChem BioAssay AID1159580 (chemical genetic matrix, 2015)
The whole screen tested about 5,500 compounds, of which about 2,000 (36%) were called active. Another 18% or so got no clear call; they are omitted. Cut-off read from the data, not from the text of the source: active = normalized growth mostly below about 0.91 (no sharp cut-off); inconclusive = no clear call, values can overlap the other calls; inactive = mostly above about 0.92. The list shows a part of the results.

Experiment: chemical genetic growth profiling, strain panel (AID 1159580);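 note: tested at 20 µM; growth read once vehicle control cultures reached saturation at 30 °C; 1 = growth at the plate median or of vehicle wells; lower values mean less growth of the strain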
Settings: S. cerevisiae deletion strains, growth OD
[1] = locus YHR030C, strain SLT2, active compounds read low
[2] = locus YHR079C, strain IRE1, active compounds read low
[3] = locus YJL095W, strain BCK1, active compounds read low
[4] = locus YJR066W, strain TOR1, active compounds read low
[5] = locus YLR113W, strain HOG1, active compounds read low
[6] = locus YNL183C, strain NPR1, active compounds read low
[7] = locus YOR231W, strain MKK1, active compounds read low
[8] = locus YPL256C, strain CLN2, active compounds read low

Measured: normalized growth

CC1(O)CC2C(CC1O)C2(C)C (stereo unspecified)
inactive: locus YAL021C, strain ccr4, active compounds read low 0.988 | locus YAL026C, strain drs2, active compounds read low 1 | locus YAL030W, strain snc1, active compounds read low 0.99 | locus YBL061C, strain skt5, active compounds read low 0.988 | locus YBR009C, strain hhf1, active compounds read low 1.04 | locus YBR023C, strain chs3, active compounds read low 0.999 | locus YBR171W, strain sec66, active compounds read low 0.998 | locus YBR231C, strain swc5, active compounds read low 0.993 | locus YBR279W, strain paf1, active compounds read low 0.995 | locus YCL011C, strain gbp2, active compounds read low 1 | locus YCL016C, strain dcc1, active compounds read low 1.01 | locus YCL069W, strain vba3, active compounds read low 1 | locus YCR088W, strain abp1, active compounds read low 0.997 | locus YDL005C, strain med2, active compounds read low 0.995 | locus YDL040C, strain nat1, active compounds read low 0.999 | locus YDR001C, strain nth1, active compounds read low 1.01 | locus YDR069C, strain doa4, active compounds read low 1.02 | locus YDR137W, strain rgp1, active compounds read low 1 | locus YDR159W, strain sac3, active compounds read low 1 | locus YDR195W, strain ref2 0.988 | locus YDR297W, strain sur2, active compounds read low 1.01 | locus YDR334W, strain swr1, active compounds read low 1 | locus YDR335W, strain msn5, active compounds read low 1 | locus YDR392W, strain spt3, active compounds read low 1 | locus YEL003W, strain gim4, active compounds read low 1.01 | locus YEL037C, strain rad23, active compounds read low 1 | locus YEL061C, strain CIN8 (second series), active compounds read low 0.999 | locus YER015W, strain faa2, active compounds read low 0.995 | locus YER016W, strain bim1, active compounds read low 0.998 | locus YER111C, strain swi4, active compounds read low 0.989 | locus YER155C, strain BEM2 (second series), active compounds read low 1 | locus YFR010W, strain ubp6, active compounds read low 0.997 | locus YGL167C, strain pmr1, active compounds read low 1.01 | locus YGL173C, strain kem1, active compounds read low 0.999 | locus YGL227W, strain vid30, active compounds read low 0.99 | locus YGL240W, strain doc1, active compounds read low 1.01 | locus YGL253W, strain hxk2, active compounds read low 1 | locus YHR013C, strain ard1, active compounds read low 1 | locus YHR027C, strain rpn1, active compounds read low 0.995 | [1] 1.04 | [2] 1.03 | locus YHR142W, strain chs7, active compounds read low 1.01 | locus YJL092W, strain hpr5, active compounds read low 1 | locus YJL095W, strain BCK1 (second series), active compounds read low 0.996 | [3] 0.993 | locus YJL115W, strain asf1, active compounds read low 0.996 | locus YJL129C, strain trk1, active compounds read low 1 | locus YJL154C, strain vps35, active compounds read low 0.994 | locus YJL164C, strain tpk1, active compounds read low 0.998 | locus YJL166W, strain qcr8, active compounds read low 1 | locus YJL187C, strain SWE1, active compounds read low 0.995 | [4] 0.989 | locus YKL160W, strain elf1, active compounds read low 0.994 | locus YKR026C, strain gcn3, active compounds read low 0.994 | locus YKR091W, strain srl3, active compounds read low 1 | locus YLL001W, strain dnm1, active compounds read low 1 | locus YLL026W, active compounds read low 0.998 | locus YLL041C, strain sdh2, active compounds read low 0.991 | locus YLR027C, strain aat2, active compounds read low 1 | [5] 0.976 | locus YLR221C, strain rsa3, active compounds read low 0.999 | locus YLR258W, strain gsy2, active compounds read low 0.982 | locus YLR262C, strain YPT6 (second series), active compounds read low 1.02 | locus YLR320W, strain mms22, active compounds read low 0.994 | locus YLR342W, strain FKS1, active compounds read low 1 | locus YLR357W, strain rsc2, active compounds read low 0.969 | locus YLR370C, strain arc18, active compounds read low 1.01 | locus YLR384C, strain iki3, active compounds read low 0.971 | locus YML120C, strain ndi1, active compounds read low 1 | locus YMR058W, strain fet3, active compounds read low 0.999 | locus YMR125W, strain sto1, active compounds read low 0.988 | locus YMR129W, active compounds read low 0.995 | locus YMR205C, strain PFK2, active compounds read low 0.998 | locus YMR231W, strain pep5, active compounds read low 1.01 | locus YNL071W, strain lat1, active compounds read low 1 | [6] 0.935 | locus YNL209W, strain ssb2, active compounds read low 1.01 | locus YNL248C, strain rpa49, active compounds read low 1 | locus YNL322C, strain KRE1 (second series), active compounds read low 0.981 | locus YNR049C, strain mso1, active compounds read low 0.985 | locus YOR001W, strain rrp6, active compounds read low 1.01 | locus YOR070C, strain gyp1, active compounds read low 0.997 | locus YOR080W, strain dia2, active compounds read low 1 | locus YOR083W, strain WHI5, active compounds read low 0.999 | locus YOR106W, strain vam3, active compounds read low 0.992 | [7] 1.03 | locus YOR265W, strain rbl2, active compounds read low 1.01 | locus YOR270C, strain vph1, active compounds read low 1.03 | locus YOR290C, strain snf2, active compounds read low 1.01 | locus YPL051W, strain arl3, active compounds read low 1 | locus YPL078C, strain atp4, active compounds read low 0.999 | locus YPL106C, strain sse1, active compounds read low 1.01 | locus YPL240C, strain hsp82, active compounds read low 0.998 | [8] 1.02

CCOC(=O)C1C(c2c(F)cccc2Cl)C(C(=O)OCC)C(O)(C(F)(F)F)NC1(O)C(F)(F)F (stereo unspecified)
inactive: locus YAR019C, strain CDC15, active compounds read low 0.984 | locus YBL105C, strain PKC1, active compounds read low 0.988 | locus YBR135W, strain CKS1, active compounds read low 0.994 | locus YBR136W, strain MEC1, active compounds read low 0.979 | locus YBR160W, strain CDC28, active compounds read low 0.993 | locus YDL017W, strain CDC7, active compounds read low 0.99 | locus YDL028C, strain MPS1, active compounds read low 0.993 | locus YDL101C, strain DUN1, active compounds read low 0.983 | locus YDL108W, strain KIN28, active compounds read low 0.994 | locus YDL132W, strain cdc53, active compounds read low 0.993 | locus YDL214C, strain PRR2, active compounds read low 0.986 | locus YDR052C, strain DBF4, active compounds read low 0.99 | locus YDR054C, strain cdc34, active compounds read low 0.985 | locus YDR226W, strain ADK1, active compounds read low 0.992 | locus YDR477W, strain SNF1, active compounds read low 0.998 | locus YER123W, strain YCK3, active compounds read low 0.966 | locus YER133W, strain GLC7, active compounds read low 0.988 | locus YFL009W, strain cdc4, active compounds read low 0.991 | locus YFL029C, strain CAK1, active compounds read low 0.981 | locus YFR003C, strain YPI1, active compounds read low 0.992 | locus YFR019W, strain FAB1, active compounds read low 0.942 | locus YFR028C, strain CDC14, active compounds read low 0.991 | locus YGR040W, strain KSS1, active compounds read low 0.994 | locus YGR052W, strain FMP48, active compounds read low 1.05 | locus YGR092W, strain DBF2, active compounds read low 1 | [1] 0.964 | [2] 0.971 | locus YHR082C, strain KSP1, active compounds read low 0.994 | locus YHR205W, strain SCH9, active compounds read low 0.965 | locus YIL147C, strain SLN1, active compounds read low 0.987 | [3] 0.982 | locus YJL128C, strain PBS2, active compounds read low 0.965 | locus YJL157C, strain FAR1, active compounds read low 0.994 | locus YJR016C, strain ILV3, active compounds read low 0.996 | locus YJR066W, strain TOR1 (second series), active compounds read low 0.951 | [4] 0.969 | locus YKL048C, strain ELM1, active compounds read low 0.988 | locus YKL067W, strain YNK1, active compounds read low 0.987 | locus YKL101W, strain HSL1, active compounds read low 0.989 | locus YKL193C, strain SDS22, active compounds read low 0.99 | locus YKL203C, strain TOR2, active compounds read low 1.06 | [5] 0.926 | locus YLR133W, strain CKI1, active compounds read low 0.985 | locus YLR403W, strain SFP1, active compounds read low 0.986 | locus YML070W, strain DAK1, active compounds read low 0.987 | locus YMR001C, strain CDC5, active compounds read low 0.99 | locus YMR205C, strain PFK2 (second series), active compounds read low 0.997 | locus YMR277W, strain FCP1, active compounds read low 0.991 | locus YNL006W, strain LST8, active compounds read low 0.996 | locus YNL020C, strain ARK1, active compounds read low 0.994 | locus YNL161W, strain CBK1, active compounds read low 0.991 | [6] 0.977 | locus YNL207W, strain RIO2, active compounds read low 0.992 | locus YNL222W, strain SSU72, active compounds read low 0.996 | locus YNL307C, strain MCK1 (second series), active compounds read low 0.986 | locus YOL078W, strain AVO1, active compounds read low 0.998 | locus YOL136C, strain PFK27, active compounds read low 0.979 | locus YOR061W, strain CKA2, active compounds read low 0.996 | locus YOR119C, strain RIO1, active compounds read low 1.03 | [7] 1 | locus YOR329C, strain SCD5, active compounds read low 0.986 | locus YPL031C, strain PHO85, active compounds read low 0.99 | locus YPL153C, strain RAD53, active compounds read low 0.992 | locus YPL204W, strain HRR25, active compounds read low 0.984 | locus YPL209C, strain IPL1, active compounds read low 0.988 | [8] 0.935 | locus YPR025C, strain CCL1, active compounds read low 0.986 | locus YPR106W, strain ISR1, active compounds read low 0.991 | locus YPR111W, strain DBF20, active compounds read low 0.984 | strain NNK1, active compounds read low 0.987 | strain TSCII, active compounds read low 0.995

CN1CC[C@@]2(C)c3cc(O)ccc3N(C)C12 (stereo partly specified)
inactive: locus YAL040C, strain CLN3, active compounds read low 0.971 | locus YCL061C, strain MRC1 (second series), active compounds read low 0.995 | locus YDR150W, strain NUM1, active compounds read low 0.977 | locus YDR363W, strain ESC2, active compounds read low 1.02 | locus YER002W, strain NOP16, active compounds read low 0.998 | locus YGR078C, strain PAC10, active compounds read low 0.982 | locus YGR229C, strain SMI1, active compounds read low 1.03 | locus YJR075W, strain HOC1, active compounds read low 1.01 | locus YMR263W, strain SAP30, active compounds read low 0.993 | locus YMR307W, strain GAS1, active compounds read low 1.02 | locus YNL153C, strain GIM3, active compounds read low 0.941 | locus YNL175C, strain NOP13, active compounds read low 0.989 | locus YNL197C, strain WHI3, active compounds read low 0.969 | locus YNL224C, strain SQS1, active compounds read low 1.02 | locus YOR083W, strain WHI5 (second series), active compounds read low 0.975 | locus YPL055C, strain LGE1, active compounds read low 0.985
